A selection: hits, their analogues and other compounds. The true share with any hit is near 2.4%.
Cruzain Triton: qHTS Assay for Promiscuous and Specific Inhibitors of Cruzain (with detergent); Cruzipain (Trypanosoma cruzi), P25779; purified cruzain, Z-FR-AMC fluorescence, 0.01% Triton; Potency, µM, for the others: max response, negative = inhibition, most hits filed as inhibitors; 200,000 compounds, 0.43% hits; AID 1478, 2009;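 further: plate controls were neutral wells for no effect and buffer without enzyme for full effect; nearly all actives have a fitted effect of over 40% in size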
Target sequence (P25779 123-467 limits assumed): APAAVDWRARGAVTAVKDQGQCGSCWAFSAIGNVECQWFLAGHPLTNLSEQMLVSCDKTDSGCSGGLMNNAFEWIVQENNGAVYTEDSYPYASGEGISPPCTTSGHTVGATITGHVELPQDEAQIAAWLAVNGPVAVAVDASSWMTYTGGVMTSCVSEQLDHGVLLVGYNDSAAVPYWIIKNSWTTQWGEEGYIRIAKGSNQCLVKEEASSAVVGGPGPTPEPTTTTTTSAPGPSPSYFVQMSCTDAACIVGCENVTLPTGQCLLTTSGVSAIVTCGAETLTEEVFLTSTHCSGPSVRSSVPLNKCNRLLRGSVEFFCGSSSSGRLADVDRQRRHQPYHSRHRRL
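Cysteine protease activity tested under reducing, mildly acidic conditions (100 mM sodium acetate pH 5.5, 5 mM DTT) plus 0.01% Triton X-100. Cruzain 1.5 nM; substrate Z-FR-AMC 2 uM; 15 min compound preincubation at room temperature.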
Cruzain inh noDet: qHTS Assay for Promiscuous and Specific Inhibitors of Cruzain (without detergent) | Cruzipain (Trypanosoma cruzi), P25779 | purified cruzain, Z-FR-AMC fluorescence, no detergent | Potency, µM, inactives show max response, negative = inhibition, most hits filed as inhibitors | 200,000 compounds, 2.3% hits | AID 1476, 2009;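 further: plate controls were enzyme without inhibitor for no effect and buffer without enzyme for full effect; nearly all actives have a fitted effect of over 40% in size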
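Detergent-free condition (0.00005% Triton X-100) in acetate buffer pH 5.5 with DTT. 1.5 nM enzyme and compound were pre-mixed 15 min, then 2 uM Z-FR-AMC substrate added; reaction progress from fluorescence change between first and third reads (60 s).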
* = called active by the depositor; ? = inconclusive. The call rests on the fitted dose curve; in most records, active means well fitted curve in the direction sought with a large enough effect; inconclusive means small, poorly fitted or top-dose-only effect, or another doubt; inactive means no such curve, though single readings can be large; an effect the other way counts as inactive or inconclusive. Potency means the concentration at half of the fitted maximal effect.

SMILES	Cruzain Triton	Cruzain inh noDet
COc1cc2c(cc1OC)C(c1ccc(Cl)cc1)N(c1ccc(C)c(F)c1)C(=O)C2 (stereo not given)	-11%	?
CCOC(=O)c1ccccc1NC(=O)CSc1nc(=O)[nH]c2c1CCC2	1%	-1%
COc1ccc2nc(NC(=O)c3cc(C)oc3C)sc2c1	-4%	-25%
CCC1CCc2c(sc(NC(=O)C3c4ccccc4Oc4ccccc43)c2C(=O)OC)C1 (stereo not given)	1%	4µM*
Cc1ccc(/C=N/NC(=O)c2cccc([N+](=O)[O-])c2)o1	-5%	2%
Cc1ccc(S(=O)(=O)c2cc3c(=O)n4ccccc4nc3n(Cc3ccco3)c2=N)cc1C	6%	-25%
CC(=NCc1cccnc1)c1c(O)n(Cc2ccccc2)c(=O)[nH]c1=O	-1%	-2%
c1ncc(-c2ccoc2)c(NC2CC2)n1	2%	-6%
CCCCNC(=O)Cn1c(=O)cc(C)c2c(C)nn(-c3ccc(CC)cc3)c21	1%	4%
Cc1cc(N2CCC(C)CC2)nc2ccc(NC(=O)CCC(=O)N3CCN(c4cccc(C(F)(F)F)c4)CC3)cc12	13µM*	?
COc1ccccc1C(=O)Nc1ccc(Oc2ncnc3sc(-c4ccccc4)cc23)cc1	2%	6.3µM*
Cc1ccc(C(=O)C(OC(=O)CNS(=O)(=O)c2ccccc2)c2ccccc2)cc1 (stereo not given)	?	32µM*
Cc1cccc(/C=C2\CS/C(=C\c3cccc(C)c3)C2=O)c1	-2%	25µM*
Cc1sc2ncnc(SCc3ccco3)c2c1C	-9%	-17%
S=C1NC=NC2N=CNC12 (stereo not given)	3%	?
Cn1nnnc1SCCCNCc1ccc(-c2ccc(Br)cc2)o1	-5%	0%
COC(=O)c1ccc(NC(=O)COc2ccccc2OC)cc1	-1%	-3%
NC(=O)c1ccccc1-c1nc(-n2ccnc2)c2ccccc2n1	1%	-2%
COc1ccccc1/C=C/C=N/n1c(-c2ccc(C)cc2)n[nH]c1=S	-3%	10µM*
COC(=O)c1ccc(NC(=O)COc2ccc(C3C(C#N)=C(N)Oc4c3ccc3ccccc43)cc2OC)cc1 (stereo not given)	2%	7.9µM*
COc1ccc(-c2nc(NC(=O)c3ccc(OCC(=O)N4CCOCC4)c(OC)c3)sc2C)cc1	-10%	?
NC(=S)N=Nc1c(O)[nH]c2ccc(F)cc12	14µM*	5µM*
Cc1cccc(N(CC(O)Cn2c3ccccc3c3ccccc32)S(=O)(=O)c2ccc(F)cc2)c1 (stereo not given)	10%	-15%
CNc1oc(/C=C/c2ccccc2)nc1C#N	25µM*	?
O=C(NCCCN1CCN(Cc2ccccc2)CC1)C1CCN(c2nnc(-n3cccc3)s2)CC1	-7%	-9%
SMILES	Cruzain Triton	Cruzain inh noDet
Nc1nc(Cl)nc2c1ncn2[C@@H]1O[C@H](COP(=O)(O)OP(=O)(O)OP(=O)(O)O)[C@H](O)[C@H]1O	2%	-2%
Cc1c(NC(=O)c2cccc3c(Cl)cccc23)cccc1-c1nc2ccccc2o1	0%	-4%
COc1ccccc1NC(=O)CSc1nc(-c2ccc(C(C)(C)C)cc2)c(C#N)c(=O)[nH]1	25µM*	?
O=C(O)CN(CCN(CC(=O)O)CC(=O)O)CC(=O)O.[Mn]	-1%	7%
Cc1cccc(CNC(=O)c2ccc3nc(-c4ccccc4)c(-c4ccccc4)nc3c2)c1	-1%	6%
O=[N+]([O-])c1ccc(/C=C/c2ccc3cccc([N+](=O)[O-])c3n2)cc1	-6%	13µM*
Cc1cccc(N(C)S(=O)(=O)c2nnc(NC(=O)c3cccs3)s2)c1	-1%	0%
COC(=O)c1c(NC(=O)c2ccc(C)c(S(=O)(=O)Nc3ccccc3C)c2)sc2c1CCCC2	1%	7.9µM*
CCc1ccc(-c2nc3cc(NC(=O)c4ccc(F)cc4)ccc3o2)cc1	1%	?
CCCCOC(=O)CCn1[nH]c(=O)c2ccccc2c1=O	-3%	-5%
Cc1ccc(C(=O)Nc2ccc(-n3c(C)nc4ccccc4c3=O)cc2)cc1[N+](=O)[O-]	1%	21%
CCc1ccc(NCc2cc3cc4c(cc3n(CC(=O)Nc3ccc(C)cc3)c2=O)OCO4)cc1	-3%	-22%
COc1ccc(Br)c2c1-c1nc(NC(=O)c3ccc(F)cc3)sc1C2	-4%	-5%
O=C(C1=C[C@@H]2[C@H]3C(=O)N(c4cccc(Cl)c4)C(=O)[C@H]3[C@@H](C(=O)c3ccc(Cl)cc3)N2C=C1)c1ccccc1	0%	16µM*
Cc1ccc(Cn2ccc(NC(=O)c3cc(-c4ccc(Br)cc4)on3)n2)cc1	3%	4µM*
Cc1noc(C)c1S(=O)(=O)N(CC(=O)NCCc1ccc(Cl)cc1)c1ccc(C(C)C)cc1	-1%	-3%
CCCCCOc1ccc(N2C(=O)CC(N(O)c3ccccc3)C2=O)cc1 (stereo not given)	-1%	25µM*
Cc1ccc(Cc2c(C)nc3nc(SCC(=O)NCCC(C)C)nn3c2C)cc1	-1%	0%
Cc1ccc([N+](=O)[O-])cc1-c1ccc(/C=N\n2nnnc2N)o1	-10%	0%
CCOC(=O)c1c(NC(=O)CN2C(=O)NC3(CCC(CC)CC3)C2=O)sc(C)c1-c1ccc(C)cc1 (stereo not given)	-2%	20µM*
O=c1c2c3c(sc2ncn1Cc1ccc(F)cc1)CCC3	-2%	7.9µM*
O=C1CC(=O)Nc2cc(S(=O)(=O)Nc3cccc(Br)c3)ccc2N1	-2%	-5%
Cc1ccc(C(=O)c2oc3ccccc3c2NC(=O)COc2ccccc2C)cc1	0%	17%
COc1ccc(NC(=O)Cc2noc3ccc(C)cc23)cc1Cl	?	25µM*
O=S1(=O)c2ccccc2N(Cc2ccc(Cl)cc2)c2ccccc21	-2%	21%
SMILES	Cruzain Triton	Cruzain inh noDet
CN1CCN(c2ccc(Cl)cc2NC(=O)c2ccc(S(=O)(=O)N(C)C)cc2)CC1	5%	-1%
CC[C@]1(OC(=O)CN)C(=O)OCc2c1cc1n(c2=O)Cc2cc3ccccc3nc2-1	-2%	4%
O=C(Nc1ccc(OC(F)F)c(Cl)c1)Nc1ccc2c(c1)OCO2	6%	?
O=C(c1ccco1)c1cc2c(ccc3ccccc32)oc1=O	4%	-4%
COc1ccc(CC(=O)Nc2cc3oc4ccccc4c3cc2OC)cc1	-5%	12%
COc1cccc(CNC(=O)CCc2c(C)nc3c(c(C)nn3-c3ccc(C)c(C)c3)c2C)c1	-4%	-22%
Cc1ccc(CNc2nc(N)c([N+](=O)[O-])c(Nc3ccc(F)cc3)n2)cc1	0%	16µM*
CCOC(=O)C1=C(N)n2c(s/c(=C\c3cccs3)c2=O)=C(C(=O)OCC)C1c1cccs1 (stereo not given)	-4%	2µM*
Cc1ccc(S(=O)(=O)N/N=C2/CC(c3ccccc3)Oc3ccccc32)cc1 (stereo not given)	-3%	25µM*
CCC(C)NC(=O)c1ccc2c(c1)N(Cc1ccccc1)C(=O)c1ccccc1S2(=O)=O (stereo not given)	-2%	0%
Cc1cc(F)ccc1S(=O)(=O)Nc1ccccc1C(=O)Nc1ccccc1-c1nc2ccccc2[nH]1	-1%	-28%
CC(=O)Cc1nsc(NC(=O)c2ccc(-c3cccc(C(F)(F)F)c3)o2)n1	4%	3%
Cc1ccc2oc(-c3cccc(NC(=O)/C=C/c4cccc([N+](=O)[O-])c4)c3C)nc2c1	-1%	16µM*
CCNc1ncc2nc(-c3cccc(C#N)c3)c(=O)n(C)c2n1	-5%	?

Screening results: PubChem BioAssay, National Center for Advancing Translational Sciences (NCATS)
